Rows were chosen to be rich in hits. Some 2.4% of all compounds tested hit in one or more screens of this group.
Pol iota inh: DNA polymerase iota (human) inhibition; Q9UNA4; Pol iota fluorescent replication assay, 10 min; Potency, µM (titrated, usually from 115 µM), for the others: at the highest dose activity, negative = inhibition, usual class: inhibitors; 390,000 compounds, 1% hits; AID 588590
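Fluorescent replication assay read twice, at 0 min and 10 min after adding 50 nM (final) substrate. Enzyme (10 nM) and compounds were first incubated 15 min at room temperature; enzyme-free buffer wells were negative controls.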
Pol eta inh: DNA polymerase eta (human) inhibition; AID 588591; recombinant Pol eta, fluorescent DNA replication assay; 390,000 compounds, 1.2% hits; Potency, µM (doses to about 114 µM), without a hit: at the highest dose activity change, negative = inhibition, usual class: inhibitors; also: % is scaled to controls: 0 for no effect and ±100 for the full control effect
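Pol eta (10 nM) was preincubated with compounds for 15 min at room temperature, after which fluorescent replication substrate (50 nM final) was added to start the reaction. Fluorescence was read kinetically at 0 and 10 min.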
POLB inh: blocks human DNA polymerase beta activity; P06746; Pol beta primer extension/strand displacement, fluorescence kinetic; Potency, µM (series often up to 114 µM), inactives show at the top dose activity change, negative = inhibition, most hits filed as inhibitors; 340,000 compounds, 1.3% hits; AID 485314; also: % is scaled to controls: 0 for no effect and ±100 for the full control effect
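Pol beta (10 nM) was preincubated with compound for 15 min at room temperature. The reaction was then started with 50 nM substrate and read immediately and after a further 10 min at room temperature.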
FEN1 inh: human FEN1 inhibition; P39748; Recombinant FEN1 flap cleavage, fluorescence, 15 min; Potency, µM (top dose mostly 114 µM), without a hit: at the top dose activity change, negative = inhibition, hits mostly inhibitors; 390,000 compounds, 0.35% hits; AID 588795; also: % is scaled to controls: 0 for no effect and ±100 for the full control effect; nearly all actives have a fitted effect of over 65% in size
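Quantitative HTS format: each compound was titrated, incubated with 10 nM nuclease for 15 min at room temperature, then challenged with flap substrate at 50 nM final. Signal change over 15 min gave concentration–effect curves.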
Tb PGK inh: inhibitors of T. brucei phosphoglycerate kinase; P07378; PGK/GAPDH coupled, Kinase-Glo luminescence, 60 min; Potency, µM (titrated, usually from 57.5 µM), inactives show at the top dose activity change, negative = inhibition, usual class: inhibitors; 380,000 compounds, 0.043% hits; also: % is scaled to controls: 0 for no effect and ±100 for the full control effect; nearly all actives have a fitted effect of over 60% in size
Target sequence (P07378 whole entry, looked up): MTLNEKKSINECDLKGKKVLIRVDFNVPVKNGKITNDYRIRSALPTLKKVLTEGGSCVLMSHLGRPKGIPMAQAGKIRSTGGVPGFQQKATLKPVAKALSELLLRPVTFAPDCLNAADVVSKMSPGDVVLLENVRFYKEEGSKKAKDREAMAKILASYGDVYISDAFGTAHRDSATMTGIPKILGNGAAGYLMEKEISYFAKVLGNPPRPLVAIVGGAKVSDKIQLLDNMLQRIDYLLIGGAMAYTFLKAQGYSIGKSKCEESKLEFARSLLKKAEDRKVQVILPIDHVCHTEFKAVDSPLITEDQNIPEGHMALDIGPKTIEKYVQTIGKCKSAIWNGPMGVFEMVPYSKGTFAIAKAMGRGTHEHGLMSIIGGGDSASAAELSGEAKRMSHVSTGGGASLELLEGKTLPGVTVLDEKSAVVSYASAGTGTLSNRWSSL
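Recombinant glycosomal PGK reaction used 1,3-bisphosphoglycerate generated in-well by GAPDH (100nM final) in 100mM TEA pH 7.6, 5mM MgCl2, 0.01% Tween-20. After 60 minutes at room temperature, ATP was read by Kinase-Glo Plus luminescence end-point.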
POLK inh: blocks human DNA polymerase kappa activity. purified Pol kappa, fluorescent DNA synthesis assay, 10 min. Potency, µM (titrated, usually from 107 µM), without a hit: at the top dose activity, negative = inhibition, actives largely listed as inhibitors. AID 588579. 400,000 compounds, 0.53% hits. Q9UBT6; also: % is scaled to controls: 0 for no effect and ±100 for the full control effect
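10 nM Pol kappa preincubated 15 min at room temperature with compounds, then reaction started with substrate at 50 nM final. Fluorescence read kinetically at 0 and 10 min; buffer-only wells served as negative control.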
* marks the source's active call; other numbers are inactive results; i = inactive; ? = inconclusive; . = not tested or not shown; [ ] = remark or other dose. Calls follow the shape of the dose curve; as a rule, active = well fitted curve in the direction sought with a large enough effect; inconclusive = small, poorly fitted or top-dose-only effect, or another doubt; inactive = no such curve, though single readings can be large; an effect the other way counts as inactive or inconclusive. Potency is read from the fitted curve at half-maximal effect.

SMILES	Pol iota inh	Pol eta inh	POLB inh	FEN1 inh	Tb PGK inh	POLK inh
CCN(CC(=O)Nc1c(F)cccc1F)C(=O)c1ccc(C(=O)c2ccccc2)cc1	10%	1%	.	-2%	-4%	-16%
CC1=NN(c2ccccc2)C(=O)/C1=C/c1ccc[nH]1	-5%	-18%	9%	-23%	7%	-12%
O=C1c2ccccc2-c2onc3c(N4CCN(C5CCCCC5)CC4)cc(NCCO)c1c23	21%	0%	57%	-20%	-7%	-20%
Cc1ccc(OCCC(=O)OCC(=O)Nc2ccc(Cl)cn2)cc1	?	16µM*	-21%	-5%	-9%	-38%
COc1ccc(-n2c(NC(=O)c3ccc(Br)o3)c(C#N)c3nc4ccccc4nc32)cc1	.	.	32µM*	.	.	.
CCn1c(SCC(=O)N/N=C/C=C/c2ccco2)nc2ccccc21	20µM*	50µM*	22µM*	-32%	-5%	-49%
CCOc1ccccc1NC(=O)c1cc2cc3cc(C)ccc3nc2s1	5%	-12%	-21%	2%	-6%	-4%[60.1 µM]
Cc1cc(C(=O)CSc2ncccn2)c(C)n1Cc1ccco1	26%	-4%	-4%	15%	-2%	1%
COc1cc(/C=C2/C(=O)NN(c3cccc(C)c3)C2=O)ccc1OC(=O)c1ccco1	?	28µM*	-24%	-7%	-7%	-11%
CCCCNc1ncnc2oc(-c3ccco3)c(-c3ccco3)c12	71µM*	.	.	?	.	?
O/N=C(/CBr)c1ccc2ccccc2c1	2%	.	.	-5%	.	-26%
Cc1ccc(NC(=O)Cn2nnc(C(=O)NCCc3ccccc3)c2N)cc1C	89µM*	-24%	?	15%	i	?
CN(C)S(=O)(=O)c1cccc(NC(=O)c2cc3c(=O)n4ccccc4nc3s2)c1	1%	-5%	12%	-2%	-4%	-5%
Cc1cc(C)cc(NC(=O)C2CCN(S(=O)(=O)c3ccc4c(c3)NC(=O)C(C)S4)CC2)c1 (configuration not stated)	36%	-26%	-1%	-14%	-8%	-8%
O=C(CN1C(=O)N/C(=C\c2ccccc2OCc2ccc(C(=O)O)cc2)C1=O)Nc1ccc(F)cc1	?	-13%	79µM*	-28%	-11%	?
COc1ccc(NC(=O)c2ccc(NC(=O)CSc3nccc(=O)[nH]3)cc2)cc1	2%	25µM*	13%	-3%	?	-10%
CCCCn1c2ccccc2c2nnc(SCC(=O)Nc3ccc(NC(C)=O)cc3)nc21	-11%	-5%	14µM*	?	2%	-1%
CCN(CC)c1ccc(C(=O)NCc2ccc3c(c2)CCN3C(=O)c2ccc(F)cc2)cc1	20%	79µM*	3%	14%	8%	-12%[60.1 µM]
N#C/C(=C\c1cccc(O)c1)C(=O)Nc1ccc2c(c1)OCCO2	79µM*	-5%	-6%	-3%	i	0%
COc1ccc(NC(=O)c2ccc(Cl)nc2)cc1S(=O)(=O)N1CCOCC1	?	-13%	.	-2%	-7%	-14%
CN(C)c1ccc(/C=C/c2nccc3ccccc23)cc1	21%	.	.	?	.	-14%
COc1ccc(S(=O)(=O)N(CC(=O)O)c2ccccc2)cc1	100µM*	-6%	15%	-4%	.	-24%
CC1/C=C/C=C/C=C/C=C/C=C/C=C/C=C/C(OC2OC(C)C(O)C(N)C2O)CC2O[C@@](O)(CC(O)CC(O)C(O)CCC(O)CC(O)CC(=O)OC(C)[C@H](C)C1O)CC(O)C2C(=O)O (some centres not stated)	.	.	.	.	.	3.5µM*
COc1cccc(/C=C2\SC(=S)N(CCCC(=O)Nc3ccc(C(=O)O)cc3)C2=O)c1	-25%	?	20%	3%	3%	-8%
C(=C\c1ccco1)/c1nc2ccccc2[nH]1	2%	-19%	-17%	-16%	-29%	-3%
SMILES	Pol iota inh	Pol eta inh	POLB inh	FEN1 inh	Tb PGK inh	POLK inh
NS(=O)(=O)c1ccc(CCNC(=O)COC(=O)Cc2ccc([N+](=O)[O-])cc2)cc1	8%	-8%	.	-8%	i	-2%
N#Cc1c(/N=C/c2ccco2)sc2c1CCC2	10%	-13%	-25%	-17%	-6%	-22%
COc1ccc(S(=O)(=O)c2nnn(-c3cc(Cl)c(OC)cc3OC)c2C)cc1	?	89µM*	0%	-1%	?	-12%
COC(=O)c1ccc(C(=O)OC)c(NC(=O)N2CC3CCCN3c3ccccc32)c1 (configuration not stated)	11%	-9%	19%	-15%	-11%	-10%
COc1ccc(N2CCN(C(=O)C3Cc4ccccc4CN3C(=O)c3ccco3)CC2)cc1 (configuration not stated)	-1%	-3%	.	-2%	7%	-17%
C=C1c2cccc(O)c2C(=O)C2C(=O)[C@]3(O)C(=O)C(C(N)=O)C(=O)[C@@H](N(C)C)[C@@H]3[C@@H](O)[C@H]12 (some centres not stated)	1.3µM*	?	.	14µM*	-28%	?
Cn1cc(C2=C(c3cn(CCCSC(=N)N)c4ccccc34)C(=O)NC2=O)c2ccccc21	89µM*	.	.	-22%	.	4%[60.1 µM]
O=C(CSC1=NC(=O)C(c2ccccc2)C(=O)N1)Nc1ccccc1[N+](=O)[O-] (configuration not stated)	?	50µM*	?	-12%	-8%	?
COc1ccccc1Nc1nn2c(=O)c3ccc(C(=O)NCCCOC(C)C)cc3nc2s1	?	?	45µM*	-6%	-2%	-15%
CCC(=O)N1CCc2cc(CNC(=O)Nc3cc(Cl)ccc3C(=O)OC)ccc21	-28%	-12%	1%	-3%	0%	-9%[60.1 µM]
CN(CC(=O)Nc1c(Cl)cccc1Cl)C(=O)c1ccc2nc[nH]c2c1	?	?	.	-2%	-5%	-10%
Cc1ccc(C)n1Cc1ccc(C(=O)O)cc1	0.71µM*	-98%	2.8µM*	4µM*	3.2µM*	1.3µM*
COc1ccc2[nH]c3nc(SCC(=O)Nc4cccc(NC(C)=O)c4)nnc3c2c1	?	0%	35µM*	8%	4%	-20%
Cc1cc(NC(=O)CSc2n[nH]c(=O)[nH]c2=O)ccc1Br	-1%	-4%	-8%	-2%	i	-17%
O=[N+]([O-])c1c(NCCCO)cc(Sc2nc3ccccc3s2)c2nonc12	?	-17%	-26%	40µM*	-4%	?
CCCCCCCCCCCCC/C=C/[C@@H](O)[C@H](CO)NC(C)=O	.	.	.	.	.	6%[19.4 µM]
COc1cccc(NC(=O)CSc2nccn2C2CCCC2)c1	-12%	-15%	11%	-4%	i	-5%[60.1 µM]

Screening data (PubChem BioAssay)
